Reference: the supplement of paper PMC12494721
Counter-ions that a name gives are not always drawn.

tested on: Ruminococcus gnavus DSM 108212; assay: growth (OD595) fold change vs plate DMSO controls (fold change (ratio)); higher = more growth; conditions: incubation time: 27 h, anaerobic, 37 °C
Method in brief: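 After 27 h at 37 °C under anaerobic conditions, 96-well cultures in mGAM were shaken and read at 595 nm. The readings were blank-subtracted, corrected for compound background using 20 µM compound solutions in water, and converted to OD with a calibration factor of 5. Growth is defined as the fold change over the median of DMSO controls on each plate. Fold changes above 1.5 were set to NA, and each value is the mean of 2 biological replicates.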

Row | SMILES | growth
1 | Clc1ccc(CO/N=C(\Cn2ccnc2)c2ccc(Cl)cc2Cl)c(Cl)c1 [Oxiconazole nitrate] (20 µM) | 0.321
2 | NCc1ccc(S(N)(=O)=O)cc1 [Mafenide hydrochloride] (20 µM) | 0.971
3 | c1ccc(-c2ccc(C(c3ccccc3)n3ccnc3)cc2)cc1 (centres undefined) [Bifonazole] (20 µM) | 0.817
4 | OC[C@H]1O[C@@H](O[C@H]2[C@H](O)[C@@H](O)[C@H](O)O[C@@H]2CO)[C@H](O)[C@@H](O)[C@H]1O [Lactose] (50 µM) | 1.07
5 | CC(CNC1CCCCC1)OC(=O)c1ccccc1 (centres undefined) [Hexylcaine hydrochloride] (20 µM) | 1.02
6 | CN(C)CCc1c[nH]c2ccc(Cn3cncn3)cc12 [Rizatriptan benzoate] (20 µM) | 0.996
7 | CC[N+]1(CC)CCC(=C(c2ccccc2)c2ccccc2)C1C (centres undefined) [Prifinium Bromide] (20 µM) | 0.925
8 | COc1ccc(C(=O)c2ccc(C)cc2)c(O)c1 [Mexenone] (20 µM) | 0
9 | CC(C)NCC(O)COc1ccc(CCOCC2CC2)cc1 (centres undefined) [Betaxolol hydrochloride] (20 µM) | 0.967
10 | COc1cc(N)cn[n+]1-c1ccccc1 [Amezinium metilsulfate] (20 µM) | 1.07
11 | C[C@H](NCc1ccc(OCc2cccc(F)c2)cc1)C(N)=O [Safinamide] (20 µM) | 1.07
12 | CC#C[C@]1(O)CC[C@H]2[C@@H]3CCC4=CC(=O)CCC4=C3[C@@H](c3ccc(N(C)C)cc3)C[C@@]21C [Mifepristone] (20 µM) | 1.09
13 | O=C1CCC(N2C(=O)c3ccccc3C2=O)C(=O)N1 (centres undefined) [Thalidomide] (20 µM) | 1.15
14 | CCCC(=O)Nc1ncnc2c1ncn2[C@@H]1O[C@@H]2COP(=O)(O)O[C@H]2[C@H]1OC(=O)CCC [Bucladesine sodium salt] (20 µM) | 0.964
15 | CCOC(=O)C1=C[C@@H](OC(CC)CC)[C@H](NC(C)=O)[C@@H](N)C1 [Oseltamivir phosphate] (20 µM) | 1.01
16 | Brc1c(NC2=NCCN2)ccc2nccnc12 [Brimonidine L-tartrate] (20 µM) | 1.03
17 | CC(C)(C)NC[C@H](O)COc1nsnc1N1CCOCC1 [Timolol maleate salt] (20 µM) | 1.01
18 | O=C(CCCN1CCC(O)(c2ccc(Cl)cc2)CC1)c1ccc(F)cc1 [Haloperidol] (20 µM) | 0.802
19 | OC[C@@H](O)[C@H](O)[C@@H](O)CO [Xylitol] (50 µM) | 1.12
20 | Cc1cnc(C(=O)NCCc2ccc(S(=O)(=O)NC(=O)NC3CCCCC3)cc2)cn1 [Glipizide] (20 µM) | 1.08
21 | Fc1ccc([C@@H]2CCNC[C@H]2COc2ccc3c(c2)OCO3)cc1 [Paroxetine hydrochloride] (20 µM) | 0.929
22 | Nc1nnc(-c2cccc(Cl)c2Cl)c(N)n1 [Lamotrigine] (20 µM) | 0.963
23 | Oc1c(Cl)cc(Cl)c(Cl)c1Cc1c(O)c(Cl)cc(Cl)c1Cl (20 µM) | 0
24 | Cc1c(Nc2ncccc2C(=O)O)cccc1C(F)(F)F [Flunixin meglumine] (20 µM) | 1.15
25 | COc1c(O)cc2c(c1O)[C@@H]1O[C@H](CO)[C@@H](O)[C@H](O)[C@H]1OC2=O [Bergenin] (20 µM) | 1.05
26 | Nc1c(CC(=O)O)cccc1C(=O)c1ccc(Br)cc1 [Bromfenac] (20 µM) | 1.13
27 | CNC[C@H](O)[C@@H](O)[C@H](O)[C@H](O)CO [Meglumine] (20 µM) | 0.994
28 | O=C(Nc1ccc([N+](=O)[O-])cc1Cl)c1cc(Cl)ccc1O [Niclosamide] (20 µM) | 0.78
29 | CN1CCN2c3ncccc3Cc3ccccc3C2C1 (centres undefined) [Mirtazapine] (20 µM) | 1.11
